GSH fluor – GSH bead compound fluorescence profile; GSH beads flow cytometry, compound fluorescence 488/530 nm; stronger effect = higher value; fluorescence (KMESF) at 10 µM; hit rate 0.25% among 190,000; in the data active = fluorescence above about 89;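 also: glutathione beads carrying GST-tagged Bcl family fusion proteins plus one bare bead set; values are compound well signal with DMSO vehicle wells as background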
RGS7-Gao – modulates binding of RGS7 to human Galphao | Multiplexed bead flow cytometry; actives lie on both sides | P09471 | hit rate 0.35% among 220,000 | binding response (% of control), % at 10 µM | AID 1439; in the data active = binding response below about 49% or above about 150%; inconclusive = no clear call, values can overlap the other calls; inactive = in between;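 also: fluorescent Galphao held in activated GDP-AlF4 state binding bead-coupled RGS7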
Target sequence (P09471 whole entry, looked up): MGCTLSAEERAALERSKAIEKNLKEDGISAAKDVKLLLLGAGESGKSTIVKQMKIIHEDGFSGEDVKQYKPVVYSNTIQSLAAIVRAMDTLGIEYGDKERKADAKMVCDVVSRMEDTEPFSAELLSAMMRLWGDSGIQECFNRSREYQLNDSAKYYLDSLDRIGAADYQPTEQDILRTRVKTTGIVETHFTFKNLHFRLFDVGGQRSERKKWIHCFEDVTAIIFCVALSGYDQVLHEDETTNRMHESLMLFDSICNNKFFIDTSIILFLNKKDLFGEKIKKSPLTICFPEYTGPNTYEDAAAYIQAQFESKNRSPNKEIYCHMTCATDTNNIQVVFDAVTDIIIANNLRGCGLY
RGS4-Gao reg – modulates binding of RGS4 to human Galphao. P09471. Multiplexed bead flow cytometry; actives lie on both sides. binding response (% of control), % at 10 µM. hit rate 0.33% among 220,000; in the data active = binding response below about 49% or above about 150%; inactive = in between;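 also: fluorescent Galphao activated with aluminum fluoride binding bead-coupled RGS4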
Avidin bead fluor – compound fluoresces at 488/530 nm on avidin beads; compound fluorescence 488/530 nm, flow cytometry; stronger effect = higher value; fluorescence (KMESF) at 10 µM; hit rate 0.38% among 220,000; in the data active = fluorescence above about 47
RGS16-Gao – RGS16-Galphao interaction regulator (human). AID 1441. O15492+P09471. bead-based flow cytometry RGS16-Galphao binding, fluorescence; actives lie on both sides. binding response (% of control), % at 10 µM. hit rate 0.38% among 220,000; call rule not given here;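 also: Galphao activated by GDP with aluminum fluoride before binding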
RGS8-Gao reg – human RGS8-Galphao interaction regulation. AID 1423. P09471. response (percent of control binding), % at 10 µM. multiplexed bead flow cytometry, RGS8-Galphao binding; actives lie on both sides. hit rate 0.34% among 220,000; in the data active = response below about 60% or above about 140%; inactive = in between;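 also: Galphao activated as the GDP aluminium fluoride complex binding bead-coupled RGS8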
An asterisk follows results filed as active; ? = inconclusive; . = not tested or not shown; + = active, no number; [ ] = remark or other dose. Most compounds without a hit are left out; they make up all but 1.2% or so of the library.

SMILES	GSH fluor	RGS7-Gao	RGS4-Gao reg	Avidin bead fluor	RGS16-Gao	RGS8-Gao reg
c1ccc2c3c([nH]c2c1)-c1[nH]ncc1CC3	265*	96	97	7	102	99
CN(C)C(=O)COC(=O)[C@H](Cc1ccccc1)NC(=O)c1ccco1	18	109	99	53*	102	99
COCCCN(C(=S)Nc1cc(Cl)cc(Cl)c1)C(C)c1ccccn1 (stereo unspecified)	.	?	83	.	86	89
COCc1ccc(CN2CCc3c([nH]c4ccccc34)C2CC(C)C)o1 (stereo unspecified)	9	78	85	7	84	91
Cc1nn(Cc2cccc(C(N)=O)c2)c(C)c1Br	.	?	98	6	106	101
O=C(NCc1cccnc1)c1ccc(COc2ccc(Cl)cc2Cl)o1	19	99	101	10	101	99
Clc1cccc(-c2cc3nc4c(c(N5CCN(c6cnccn6)CC5)n3n2)CCCC4)c1	104*	74	67	3	104	77
CC(C)(C)NC(=O)C(c1ccccn1)N(C(=O)C1CSC(=O)C1)c1ccc(F)cc1 (stereo unspecified)	12	100	99	43	98	101
CC1(C)Cc2c(C#N)c(SCC(=O)c3ccccc3)nc(N3CCOCC3)c2CS1	23	127	104	49*	102	102
Cc1nn(-c2ccccc2)c(N2CCCC2)c1/C=N/NC(=O)c1ccccc1O	14	107	111	11	118	106
CCOC(=O)/C(C#N)=C/Nc1cc(OC)ccc1OC	9	107	103	4	120	106
CCOc1ccc(C(CCc2ccccc2)NC(=O)c2ccccc2OC)cc1OCC (stereo unspecified)	21	111	106	51*	108	103
CCOc1nc(-c2ccccc2Cl)ccc1C#N	43	100	97	6	104	97
Nc1nonc1/C(=N/O)N1CCN(CCO)CC1	261*	98	102	9	101	98
C=CCNS(=O)(=O)c1cccc2cc(C(=O)O)c(O)cc12	22	108	99	50*	104	100
Cc1nc2ccccn2c1-c1nnco1	12	106	104	47*	104	101
CCC(c1nnnn1Cc1cccs1)N1CCN(C2CCCC2)CC1 (stereo unspecified)	28	108	104	19	104	105
Cc1ccccc1NC(=O)C1CCCN1C(=O)NC1CCCCC1 (stereo unspecified)	263*	102	102	8	104	103
O=C(C1CCN(S(=O)(=O)N2CCC3(CC2)OCCO3)CC1)N1CCC(Cc2ccccc2)CC1	28	298*[activator]	387*[activator]	233*	526*[activator]	117
CC(=O)Nc1ccc(S(=O)(=O)N2CCN(c3ccccn3)CC2)cc1	25	111	98	65*	99	96
Cc1c(C(=O)OC(C)C)sc(NC(=O)C2CCCO2)c1C(=O)OC(C)C (stereo unspecified)	93*	94	97	4	81	96
CCN(CC)CCCNC(=O)CSc1nc2c(c(C(F)(F)F)n1)CCc1ccccc1-2	28	?	109	64*	101	98
CCCSc1nnc2c(n1)OC(c1cccn1C)N(C(C)=O)c1ccccc1-2 (stereo unspecified)	25	103	104	10	108	105
Cc1ccc(-c2nc3ccccc3c(=O)n2NC(=O)COc2ccccc2)cc1	231*	91	95	15	97	95
Cc1ccc(NC(=O)CN2C(=O)N/C(=C/c3cc(C)n(-c4ccc(C(=O)O)cc4)c3C)C2=O)cc1	19	100	103	10	100	99
SMILES	GSH fluor	RGS7-Gao	RGS4-Gao reg	Avidin bead fluor	RGS16-Gao	RGS8-Gao reg
CCN1/C(=C/C=C/c2oc3ccc(-c4ccccc4)cc3[n+]2CC)Oc2ccc(-c3ccccc3)cc21	640*	+[activator]	+[activator]	994*	+[activator]	300*[activator]
C=CCSc1nc(C)c(CC(=O)OCC(C)C)c(=O)[nH]1	18	108	102	48*	106	101
CCOc1ccc(NC(=S)N2CCN(CCN3C(=O)c4cccc5cccc(c45)C3=O)CC2)cc1	13	123	106	51*	113	106
Cc1ccc(-c2sc(-c3cccnc3)nc2CC(=O)O)cc1	10	105	96	6	99	103
CCN1/C(=C\C=C(C(C)=O)C(C)=O)Sc2ccccc21	14	98	95	6	94	100
CCn1c(SCC(=O)Nc2ccc(-c3nc4ccc(C)cc4s3)cc2)nnc1-c1ccccc1	24	112	115	256*	393	104
CC(=O)NC1(C(F)(F)F)NC(=O)N(CC(C)C)C1=O (stereo unspecified)	16	109	101	53*	100	99
CCNC(=S)N(Cc1ccco1)Cc1cc2cc(OCC)ccc2[nH]c1=O	11	97	98	10	98	98
CCC(CO)Nc1nc2ccc(Cl)cc2c2ccccc12 (stereo unspecified)	.	?	144	6	134	124
CN(C)c1ccc(C2NCCS2)cc1 (stereo unspecified)	11	27*	15*	9	21*	47*
O=C(Nc1ccc2c(c1)N(Cc1ccccc1)C(=O)c1ccccc1S2)NC1CC1	24	94	89	8	75	89
CC1(C)Cc2c(sc(NC(=O)/C=C/C(=O)O)c2C#N)CO1	.	?	102	4	103	102
O=C(Nc1ccccn1)c1onc2c1CCCC2	11	103	98	4	84	96
C=CCNC(=S)NS(=O)(=O)c1cccs1	13	94	102	11	99	100
COc1ccc(C2=C(O)C(C)N(c3ccccc3)C2=N)cc1OC (stereo unspecified)	11	110	103	53*	101	102
CSc1cccc(NC(=O)CSc2nnc(C)s2)c1	109*	101	98	6	93	98
O=C(CSc1nnc(-c2ccco2)o1)NC(=O)C1COc2ccccc2O1 (stereo unspecified)	245*	77	70	3	6	71
O=C(NCCc1ccncc1)Nc1cccc(Cl)c1	6	84	87	7	89	94
Cc1cc(C)c(C(=O)Nc2ccc(C)c(C)c2)c(CC(C)(C)C(=O)O)c1	.	?	92	3	91	96
Cc1cc(C)nc(Nc2ncc(O)n2-c2ccc(C)c(C)c2)n1	18	112	105	56*	104	104
CC(C)CN1CCN(Cc2ccc(CN3CCCCC3)s2)CC1CCO (stereo unspecified)	10	90	94	2	105	97
CCc1c(C(=O)NNC(=S)NCCc2ccccc2)csc1C	148*	97	92	3	94	96
O=c1c(Cl)c(N2CCC3(CC2)OCCO3)cnn1C12CC3CC(CC(C3)C1)C2	.	?	104	7	98	103
COc1cc(C)c(NC(=S)Nc2cccc(Cl)c2C)cc1OC	10	104	103	4	97	94
O=C(O)/C(=C\C(=O)c1ccccc1)Nc1ccccc1	.	?	103	9	104	102

Assay outcomes deposited in PubChem BioAssay by NMMLSC.
